TDP1 cell noCPT = qHTS for Inhibitors of human tyrosyl-DNA phosphodiesterase 1 (TDP1): qHTS in cells in absence of CPT. Potency, µM (highest dose often 46.2 µM), for the others: at the highest dose activity change, negative = growth inhibition, most hits filed as inhibitors. 420,000 compounds, 15% hits. AID 686978, 2013. DT40 Tdp1-/- hTDP1 cells, no CPT, ATP luminescence, 48 h; note: potency is the fitted concentration of half-maximal effect; nearly all actives have a fitted effect of over 55% in size
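Luminescent ATP content (CellTiter-Glo) served as the growth readout. Knockout chicken DT40 cells expressing human TDP1 were exposed to compounds without camptothecin for a minimum 48 hr at 37 °C.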
ELG1 repair inh = qHTS screen for small molecules that inhibit ELG1-dependent DNA repair in human embryonic kidney (HEK293T) cells expressing luciferase-tagged ELG1 | HEK293T ELG1-luciferase reporter, luminescence, 16 h; DNA damage induced by 5-fluorouridine | Potency, µM (top dose mostly 46.1 µM), for the others: at the top dose activity change, negative = inhibition, most hits filed as inhibitors | 330,000 compounds, 2.3% hits; note: potency is the fitted concentration of half-maximal effect; nearly all actives have a fitted effect of over 55% in size
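DMSO vehicle served as the neutral condition. Each well held 2,000 cells given 5-fluorouridine plus compound; after 16 hr at 37 °C/5% CO2, ONE-Glo was added and luciferase measured 30 min later.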
DT40 TDP1 CPT = qHTS for Inhibitors of human tyrosyl-DNA phosphodiesterase 1 (TDP1): qHTS in cells in presence of CPT; chicken DT40 Tdp1-/-;hTDP1 cells + 20 nM CPT, ATP luminescence, 48 h; AID 686979, 2013; Potency, µM (top dose mostly 46.2 µM), for the others: at the highest dose activity change, negative = growth inhibition, hits mostly inhibitors; 420,000 compounds, 12% hits; note: potency is the fitted concentration of half-maximal effect; nearly all actives have a fitted effect of over 55% in size
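Chicken DT40 Tdp1-/- cells stably complemented with human TDP1 were seeded at 400 cells/well in medium containing 20 nM camptothecin, exposed to pin-transferred compounds, and grown at 37 °C for at least 48 hr. Viability was read as ATP luminescence.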
HT1080-NT tox = qHTS for induction of synthetic lethality in tumor cells producing 2HG: qHTS for the HT-1080-NT fibrosarcoma cell line. 360,000 compounds, 1.6% hits. HT-1080-NT fibrosarcoma viability, CellTiter-Glo ATP luminescence, 48 h. AID 686970, 2013. Potency, µM (titrated, usually from 46.1 µM), without a hit: at the highest dose activity, negative = less viability, actives largely listed as cytotoxic;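 note: NT is the 2HG producing partner of a matched IDH1 knockdown line; potency is the fitted concentration of half-maximal effect; 0% = DMSO-treated cells and -100% = media-only wells without cells; nearly all actives have a fitted effect of over 55% in size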
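A 48-hour cytotoxicity screen used HT-1080-NT cells plated 2 hours before compound delivery. ATP-based CellTiter-Glo luminescence measured viability, normalized to DMSO and no-cell controls.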
HT1080 IDH1KD tx = qHTS for induction of synthetic lethality in tumor cells producing 2HG: qHTS for the HT-1080-IDH1KD cell line; 360,000 compounds, 2% hits; Potency, µM (doses to about 46.1 µM), for the others: top-dose activity, negative = toxicity, actives largely listed as cytotoxic; HT-1080 IDH1 knockdown viability, ATP luminescence, 48 h; AID 686971, 2013;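 note: potency is the fitted concentration of half-maximal effect; 0% = DMSO wells and -100% = cell-free medium wells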
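IDH1KD HT-1080 cells, 750/well, RPMI + 5% FBS; compound pinned after 2 h settling; 48 h, 37 °C; CellTiter-Glo luminescence; % activity normalised to DMSO and no-cell wells; curves fitted, classed by r2 and efficacy.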
IL-1B inflam inh = qHTS for Inhibitors of Inflammasome Signaling: IL-1-beta AlphaLISA Primary Screen; THP-1 LPS/ATP IL-1B secretion, AlphaLISA, 16 h; hits give low values; activity change, % at 57.5 µM; 360,000 compounds, 4.7% hits; in the data active = activity change below about -50%; inconclusive = mostly about -30% to -49%
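Secreted IL-1B measured by AlphaLISA bead assay after 16 h compound exposure of THP-1 cells; compounds (final up to 57.5 uM) added 1 h before LPS (250 ng/mL) and ATP (1.25 mM) stimulation; lower signal means less secretion.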
* marks the source's active call; other numbers are inactive results; i = inactive; ? = inconclusive; nt = not tested or not shown; ! = a repeat was not active; [ ] = dose if it differs, or a comment. Most compounds without a hit are left out; they make up all but 19% or so of the library. Unless noted, calls come from the whole dose curve; as a rule, active = well fitted curve in the direction sought with a large enough effect; inconclusive = small, poorly fitted or top-dose-only effect, or another doubt; inactive = no such curve, though single readings can be large; an effect the other way counts as inactive or inconclusive. Unless noted, % is set by controls: 0 for no effect and ±100 for the full control effect.

SMILES	TDP1 cell noCPT	ELG1 repair inh	DT40 TDP1 CPT	HT1080-NT tox	HT1080 IDH1KD tx	IL-1B inflam inh
COc1ccc2cc(C3=CC(=O)CC(C)(C)C3=O)ccc2c1	?	nt	-25.7%	-11.9%	-4.2%	18.3
CCOc1cc(C(=S)N2CCOCC2)cc(Br)c1OS(=O)(=O)c1ccccc1	23.1µM*	-24.6%	?	1.9%	-13.1%	-18.4
Cc1cc(S(=O)(=O)N2CCCOC2CNC(=O)C(=O)NCc2ccco2)ccc1F (stereo not given)	?	-26.5%	-17.1%	15.7%	-3.9%	6.8
COc1cc(C)ccc1OCCn1c(-c2ccc(Cl)cc2)nc2ccccc2c1=O	-7.7%	nt	-5.6%	nt	nt	nt
NS(=O)(=O)c1cccc(NC(=O)C(Cc2ccccc2)NC(=O)c2ccccc2)c1 (stereo not given)	-7.2%	9.7%	29.8%	-4.9%	-0.5%	-5.1
COc1ccc(CNC(=O)Cn2c(=O)n3nc(-c4cccc(F)c4)nc3c3ccccc32)cc1OC	-7.4%	nt	-4.3%	nt	nt	nt
CCOC(=O)c1ccc(NC(=O)C2CC2)cc1	6.51µM*	?	8.2µM*	-22.5%	1.9%	0.0
CCOc1ccccc1NC(=O)c1c(NC(=O)c2cccc(C)c2)sc2c1CCCC2	23.1µM*	nt	?	nt	nt	nt
CCOc1ccc(NC(=O)CN2CCCC2c2cccs2)cc1S(=O)(=O)N1CCCCC1 (stereo not given)	14.6µM*	14.6µM*	14.6µM*	0.7%	-3.0%	-7.9
COc1cc(NC(=O)CSc2nc(-c3ccco3)cc(C(F)(F)F)n2)cc(OC)c1OC	5.17µM*	nt	3.66µM*	nt	nt	nt
COc1ccc(CSc2nc(C)cc(C)c2S(C)(=O)=O)cc1	?	?	?	-2.1%	-4.0%	-6.8
Cc1[nH]c2ccc(C(=O)N3CCC(C(N)=O)CC3)cc2c1C	5.1%	?	8.4%	0.3%	4.8%	-13.5
COc1ccc(CCN2CC(C(=O)NCCN3CCOC3=O)CCC2=O)cc1 (stereo not given)	17.5%	13.2%	3.1%	10.9%	-0.4%	i
CCOc1cc(C(=S)N2CCC(O)CC2)ccc1OS(=O)(=O)c1ccc(Br)cc1	18.4µM*	?	?	?	-2.9%	-82.4*
Cc1c2ccccc2cc(Cc2ccccc2)[n+]1C	13µM*	-11.8%	23.1µM*	-0.2%	20.6µM*	18.1
Cc1ccc(S(=O)(=O)/N=C2\C=C(NS(=O)(=O)c3ccccc3)C(=O)c3ccccc32)c(C)c1	?	nt	14.6µM*	-13.7%	-6.8%	15.6
COC(=O)c1cnn2c(C(F)(F)F)cc(-c3ccccc3)nc12	-6.9%	?	-27.1%	?	?	15.8
O=c1c2oc3ccccc3c2n(Cc2ccccc2F)c(=O)n1Cc1ccccc1	-23.7%	nt	-21.0%	nt	nt	nt
O=C(CSc1cccc2cccnc12)Nc1cccc(S(=O)(=O)N2CCOCC2)c1	-3.9%	?	0.0%	-1.8%	1.5%	14.1
FC(F)(F)c1cc(CCN2CCNC[C@H]2Cc2cccc3ccccc23)cc(C(F)(F)F)c1	8.2µM*	?	8.2µM*	-26.5%	?	-104.9*
COc1ccccc1OCCCOc1c(C)cc(C)cc1Br	-19.9%	23.6%	-12.6%	6.3%	11.2%	22.5
O=c1[nH]c(CN2CCN(S(=O)(=O)c3ccccc3C(F)(F)F)CC2)nc2sc3c(c12)CCCC3	?	16.4µM*	?	-2.0%	-9.6%	-28.1
CN(Cc1ccc(Br)cc1)CC(O)COc1cccc(Br)c1 (stereo not given)	?	-7.4%	?	?	?	-93.2*
O=C(C1CC1)N1CCc2cc(S(=O)(=O)NCc3ccccc3)ccc21	?	-4.0%	23.1µM*	?	1.4%	11.0
O=C1C(=C2SCCCS2)CC/C1=C\c1ccc(F)cc1	?	?	?	?	13.3%	-12.1
SMILES	TDP1 cell noCPT	ELG1 repair inh	DT40 TDP1 CPT	HT1080-NT tox	HT1080 IDH1KD tx	IL-1B inflam inh
COC(=O)C1CCCCN1Cc1nc(N(C)C)c2ccccc2n1 (stereo not given)	-13.7%	nt	5.3%[9.04 µM]	nt	nt	nt
COc1ccc(Cl)cc1NC(=S)NCCc1ccc(F)cc1	6.3%	-1.3%	?	-0.9%	2.2%	4.3
Cc1ccccc1OCC(O)CN(Cc1ccccc1O)C1CCCCC1 (stereo not given)	13µM*	-15.7%	16.4µM*	?	?	-66.0*
Cc1nc(SCc2ccc(O)c([N+](=O)[O-])c2)c([N+](=O)[O-])[nH]1	20.6µM*	-3.7%	20.6µM*	8.7%	6.0%	-23.0
O=C(NC(=S)Nc1ccccc1N1CCCC1)c1ccccc1[N+](=O)[O-]	-5.0%	2.9%	-16.9%	-4.7%	-0.9%	19.4
Cc1cc(C)cc(NC(=O)COC(=O)c2n[nH]c3ccccc23)c1	-11.4%	?	-6.6%	-18.5%	?	0.0
CCC(=O)N1CCCc2cc(S(=O)(=O)N3CCC(C(=O)Nc4ccc(F)c(F)c4)CC3)ccc21	11.6µM*	nt	-86.7%	nt	nt	nt
C/C(=N\NC1=NCCN1)c1ccc(N)c([N+](=O)[O-])c1	?	?	-26.8%	3.7%	-12.0%	-16.1
CC(O)c1cccc(-c2ccc(CN3C[C@]4(CO)O[C@@H](CO)C[C@@H]4S3(=O)=O)cc2)c1 (stereo not given in full)	-23.7%	-17.4%	?	10.9%	12.4%	-2.9
COc1ccc2c(c1)c1c(c(=O)n(-c3cccc(C)c3)c(=O)n1CC(=O)NCC1CCCO1)n2C (stereo not given)	-16.8%	nt	?	nt	nt	nt
CC(CNC(=O)CCn1c(=O)c2cccn2c2ccc(F)cc21)c1ccccc1 (stereo not given)	?	6.6%	13µM*!	-0.2%	3.4%	0.0
Cc1ccc(-c2nnc(Nc3ccccc3)c3ccccc23)cc1S(=O)(=O)NCC1CCCO1 (stereo not given)	16.4µM*	20.6µM*	25.9µM*	-19.1%	-20.5%	-62.4*
COc1cc(OC)c(S(=O)(=O)Nc2ccccc2N2CCCCC2)cc1NC(C)=O	-2.7%	-0.5%	-2.0%	-1.6%	-0.1%	6.3
Cc1ccc(NC(=O)CSCC(=O)NNC(=O)c2ccoc2C)cc1	-7.6%	?	-0.7%	5.1%	11.9%	0.4
COc1ccc(OC)c(NC(=O)c2c(NC(=O)CNCc3ccco3)sc3c2CCC3)c1	3.66µM*	-23.1%	-112.9%	8.3%	9.9%	-9.8
Cc1ccc(C2NC(c3ccc4c(c3)OCO4)=CC(c3cc(Br)ccc3O)N2)cc1 (stereo not given)	4.47µM*	nt	7.94µM*	nt	nt	nt
